Source: PubChem BioAssay AID504708 (Sanford-Burnham Center for Chemical Genomics, 2011)
Some of the results follow. A number with no mark means an inactive call. The source made the active and inactive calls.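 The calls were made as follows: active = inhibition at or below a set negative limit, negative inhibition meaning the enzyme was activated; inactive = the rest.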

Molecular target: Hexokinase HKDC1 (Homo sapiens) (UniProt Q2TB90)
Experiment: HKDC1 hexokinase activators, confirmation, biochemical, single concentration (AID 504708)
Settings: recombinant HKDC1, G6PDH/diaphorase resazurin fluorescence; at 20 µM; stronger effect = lower value

Sequence of Hexokinase HKDC1 (Homo sapiens) (Q2TB90 whole entry, looked up): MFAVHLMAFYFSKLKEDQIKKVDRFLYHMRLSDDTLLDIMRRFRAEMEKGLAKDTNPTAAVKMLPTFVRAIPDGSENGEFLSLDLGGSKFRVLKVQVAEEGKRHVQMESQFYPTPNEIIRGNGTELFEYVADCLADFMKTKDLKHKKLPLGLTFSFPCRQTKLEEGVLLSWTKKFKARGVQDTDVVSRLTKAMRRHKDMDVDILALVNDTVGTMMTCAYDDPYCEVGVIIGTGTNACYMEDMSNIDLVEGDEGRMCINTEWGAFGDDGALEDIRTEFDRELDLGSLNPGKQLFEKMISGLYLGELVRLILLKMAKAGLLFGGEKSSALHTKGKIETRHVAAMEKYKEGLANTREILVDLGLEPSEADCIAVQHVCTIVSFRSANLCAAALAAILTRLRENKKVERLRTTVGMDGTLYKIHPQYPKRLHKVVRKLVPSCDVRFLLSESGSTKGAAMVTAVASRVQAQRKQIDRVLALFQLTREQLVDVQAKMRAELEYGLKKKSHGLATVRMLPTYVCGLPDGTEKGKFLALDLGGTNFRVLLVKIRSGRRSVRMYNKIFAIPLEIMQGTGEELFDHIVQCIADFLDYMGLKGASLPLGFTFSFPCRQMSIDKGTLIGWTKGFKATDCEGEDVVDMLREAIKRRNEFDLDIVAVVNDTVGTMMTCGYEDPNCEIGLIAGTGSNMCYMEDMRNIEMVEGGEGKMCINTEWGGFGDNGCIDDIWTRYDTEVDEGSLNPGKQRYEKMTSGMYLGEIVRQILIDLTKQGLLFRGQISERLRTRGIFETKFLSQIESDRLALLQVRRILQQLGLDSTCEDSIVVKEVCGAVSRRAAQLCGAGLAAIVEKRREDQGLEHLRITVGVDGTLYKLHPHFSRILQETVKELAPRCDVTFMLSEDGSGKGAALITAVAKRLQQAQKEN

Compound: O=C1NC(=O)N(c2ccc(F)cc2)C(=O)/C1=C/c1ccc2c(c1)CCCN2Cc1ccccc1
- inhibition: 1.36%

Compound: CC(=O)OC1C2(CC3N4C(=O)C5(CO)SSC4(CC31O)C(=O)N5C)OC(C)C(C)(C)C2=O (configuration not stated)
- inhibition: -77% (active)
